Calls of active or inactive are those of the source.
Test: growth effects on S. cerevisiae YJM789 – YJM789 clinical isolate, OD600, 24 h, basal, primary screen (AID 1089);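 further: growth of clinical yeast isolate S. cerevisiae YJM 789 seeded 1000 cells per well; test concentration not given here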
Conditions: higher = more signal, called active from +8 up or from −8 down

z-score, inactive:
COC(=O)c1c2oc(c1C(=O)OC)C(=O)N[C@@H](C(C)C)Cn1cc(nn1)C1(CCCCC1)NC(=O)N[C@H](CO)CC2 -0.301
COc1ccccc1CN1C(=O)c2ccccc2[C@@]2(Cc3ccccc3N(CCCN(C)C)C2=O)[C@@H]1c1ccc(CO)cc1 0.431
COC(=O)[C@@]1(Cc2ccc(OC)cc2)[C@H]2c3cc(C(=O)N(C)C)n(Cc4ccc(C(F)(F)F)nc4)c3C[C@H]2CN1C(=O)c1ccccc1 0.643
CC(CO)N1C(=O)[C@@H]2C3C(=O)OCCC/C=C\[C@H]3OC23C=CCN(CCN2CCOCC2)C(=O)[C@@H]13 (stereo not given in full) -0.321
CCOC(=O)C1=C[C@@H](C(C)C)N(S(=O)(=O)c2ccc(C)cc2)[C@H]1c1ccccc1F -0.413
O=C1O[C@@H](c2ccccc2)[C@@H](c2ccccc2)N2[C@@H](c3ccccc3OCCO)[C@]3(C(=O)Nc4ccc(C#CC5(O)CCCCCC5)cc43)[C@@H](C(=O)N3CCN(c4ncccn4)CC3)[C@H]12 3.08
COC(=O)c1c(CC[C@@H](CO)NC(=O)N[C@@H](Cc2ccccc2)Cn2cc(-c3ccccn3)nn2)oc(C(=O)N2CCOCC2)c1C(=O)OC 0.503
COc1ccc(C(O)C2C=CC3C(=O)N(C)C(=O)C3N2N(c2ccccc2)c2ccccc2)c2ccccc12 (stereo not given) 0.388
CS(=O)(=O)CCOC(=O)C1=CC(CCCO)=CC(c2ccc(CN3CCCC3)cc2)N(Cc2cccc(OC(F)(F)F)c2)C=C1C(=O)OCCS(C)(=O)=O (stereo not given) 0.441
C=CC[C@]1(C(=O)N2CCOCC2)N=C(c2ccc(OCCCO)cc2)O[C@H]1c1ccccc1N=[N+]=[N-] -0.0233
CCCCN1CC=CC23O[C@@H]4/C=C\CCCOC(=O)C4[C@H]2C(=O)N(CCCCCO)[C@@H]3C1=O (stereo not given in full) -0.669
O=C(O)[C@@]1(CCS(=O)(=O)c2ccccc2)N=C(c2ccc(OCCCO)cc2)O[C@H]1c1ccccc1 -0.326
COc1ccc([Si](C)(C)[C@@H]2[C@@H](CC(=O)N3Cc4ccccc4C[C@H]3CO)O[C@]3(C(=O)N(Cc4cccc(N5CCC5=O)c4)c4ccccc43)[C@H]2C)cc1 0.0342
O=C1OCCC=C[C@H]2OC34C=CCN(c5ccc(Cl)cc5)C(=O)[C@H]3N(CCCO)C(=O)[C@@H]4C12 (stereo not given in full) -0.0304
CCCCCCCCCCC(O)C1C=CC2C(=O)NC(=O)C2N1Nc1ccc(Cl)cc1Cl (stereo not given) 1.52
C=CCC(OC(C)=O)[C@@H]1[C@@H](N(Cc2ccc(-c3ccccc3)cc2)C(=O)Cc2ccc(F)cc2)c2cc(OCCCO)ccc2N1C(=O)c1ccc2ccccc2c1 (stereo not given in full) 0.245
COCC(=C=CC[C@H](O)c1cccc(OCCO)c1)C[C@H](O)c1cc(Cl)cc(Cl)c1O 1.11
Cc1ccc(/C=C/C=O)cc1 0.427
C=C(CCCC)/C(=C/C[C@H](OC(C)=O)c1ccc(OCCO)cc1)c1cnc2ccccc2c1 -1.1
COc1cc2c(cc1O)C=[N+](Cc1cc3c(cc1Br)OCO3)CC2 0.213
CCCCCCc1nc(-c2ccc(-c3ccc(Cl)c(Cl)c3)o2)c(C)c2c1[Si](C(C)C)(C(C)C)OC2 -0.972
COCCCNC(=O)[C@]1(Cc2ccccc2)N=C(c2ccc(OCCCO)cc2)O[C@@H]1c1ccccc1CN=[N+]=[N-] -2.05
[N-]=[N+]=Nc1ccccc1C[C@@]1(C(=O)N2CCCCC2)N=C(c2ccc(OCCCO)cc2)O[C@@H]1c1ccccc1 -1.96
C=CCN(Cc1ccccc1)C(=O)C(c1cccs1)N(C(=O)/C=C\C(=O)O)c1ccc(CCOCCO)cc1 (stereo not given) -1.22
[N-]=[N+]=NCc1ccccc1[C@H]1OC(c2ccc(OCCCO)cc2)=N[C@@]1(Cc1ccccc1)C(=O)N1CCCCC1 -1.88
CC(C)(C)OC(=O)CC[C@]1(C(=O)NCCN2CCOCC2)COC(c2ccc(OCCCO)cc2)=N1 0.57
COC(=O)[C@@]1(Cc2ccc(OC)cc2)[C@H]2c3cc(C(=O)N4CCCC4)n(CCCNc4ncc(C(F)(F)F)cc4Cl)c3C[C@H]2CN1C(=O)c1ccccc1 -0.496
COCCOC(=O)N1C(=O)[C@@]2(c3ccccc31)[C@H](C(N)=O)[C@H]1C(=O)O[C@H](c3ccccc3)[C@H](c3ccccc3)N1[C@@H]2c1ccc(O)cc1 -1.19
CC(=O)NCCCC[C@@H]1NC(=O)[C@H]2C[C@@H](C(=O)NCCCCCNC(=O)CS)[C@@H](c3ccc(O)cc3)N2C1=O 1.16
CCOc1ccc(N2C(=O)CSC2c2cccc([N+](=O)[O-])c2)cc1 (stereo not given) 0.493
COc1ccc(C(=O)Nc2ccc(CN3C(=O)[C@]4(O[C@H](CC(=O)N5CCC[C@H]5CO)[C@@H]([Si](C)(C)c5ccc(OC)cc5)[C@@H]4C)c4ccccc43)cc2)cc1 -0.676
C=C(CCCC)C(=O)CC[C@H](OC(=O)c1cccnc1)c1ccc(OCCO)cc1 0.0275
COC(=O)c1c(CC[C@@H](CO)NC(=O)NCCc2c[nH]c3ccccc23)oc(C(=O)Cc2ccccc2)c1C(=O)OC 0.433
COC(=O)C(CC#Cc1ccc2c(c1)[C@]1(C(=O)N2)[C@H](c2ccccc2OCCO)N2[C@H](c3ccccc3)[C@H](c3ccccc3)OC(=O)[C@H]2[C@@H]1C(=O)O)C(=O)OC 2.46
CN(C)CCCC[C@@H]1NC(=O)[C@H]2C[C@@H](C(=O)NCCCCCN)[C@@H](c3cccc(OCCO)c3)N2C1=O -0.717

— PubChem BioAssay
